# Screen size: about 63,000 compounds; about 1,100 (1.7%) were called active. What follows is part of a selection rich in actives, with near analogues and random picks from the rest. Potency and affinity values are given separately. Unmarked numbers belong to inactive results.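 The calls were made as follows: active = compounds whose percent cytotoxicity in the single-dose primary screen, scaled between solvent and toxic-drug controls, exceeds 50; inactive = the rest.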
# Assay: cytotoxicity in KRAS-transformed pancreatic duct cells, primary screen, cell-based, fluorescence, HTS (AID 431);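 also: 0% = DMSO solvent wells and 100% = doxorubicin-treated wells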
# Details: HPDE-C7K KRASV12 cells, Alamar Blue viability, 48 h; at 10 µM; hits give high values
row,SMILES,cytotoxicity
1,COc1ccc(NS(=O)(=O)c2ccc(NS(C)(=O)=O)cc2)cc1,-20.7%
2,CCOc1ccc(OC(=O)c2cccnc2)cc1,10.2%
3,COc1ccc(NC(=O)c2cc(-c3cc(C)cc(C)c3O)n[nH]2)cc1Cl,70.7% (active)
4,CCCCn1c(NC(C)=O)c(C#N)c2nc3ccccc3nc21,-0.1%
5,CCOC(=O)C1=C(CS(=O)(=O)c2ccccc2)NC(=O)NC1c1ccccc1OCC (stereo not drawn),-3.7%
6,COc1cccc(OC)c1-c1nn2c(-c3cc(-c4ccccc4)n[nH]3)nnc2s1,58.4% (active)
7,Cc1cccc(-n2c(SCC(=O)Nc3nonc3C)nnc2-c2ccoc2C)c1,-13.8%
8,CCCCc1ccc(NC(=O)OC)cc1,-10.3%
9,CCN(CC)S(=O)(=O)c1ccc(OC(C)C)nc1,-11.5%
10,O=C(O)CCC(=O)Nc1ccc(C(=O)OC2CCCCC2)cc1,-16.9%
11,Fc1ccc(-c2nnc(SCc3ncc(-c4ccccc4)o3)n2CC2CCCO2)cc1 (stereo not drawn),-17.5%
12,CC(=O)c1c(N2CCCCC2)nc(=O)n(-c2ccccc2)c1C,-16.3%
13,Cc1ccc(-c2nc(-c3ccccc3)no2)c(Cl)c1,-2.7%
14,C/C=C(\CS(=O)(=O)c1ccccc1)S(=O)(=O)c1ccccc1,42.2%
15,C=CS(=O)(=O)c1ccc(Oc2ccc(S(=O)(=O)C=C)cc2)cc1,94.8% (active)
16,Cc1cc2nc(SCCN3CCCC3)[nH]c2cc1C,16.7%
17,CCC1S/C(=C(\C#N)C(=O)NCc2ccco2)N(c2ccc(Br)cc2)C1=O (stereo not drawn),-5.6%
18,O=C(O)c1ccc(N2CCCCC2)cc1,-1.2%
19,CCC(=O)NC1(C(F)(F)F)C(=O)Nc2c1c(=O)n(C)c(=O)n2C (stereo not drawn),-2.3%
20,CCOc1ccccc1NC(=O)N1C2CCCC1CC(NC(=O)C1CC1)C2 (stereo not drawn),-3.2%
21,Cc1cc(C)cc(NC(=O)c2nnn(Cc3cc(C)ccc3C)c2N)c1,54.9% (active)
22,CC(C)c1ccc2oc(-c3cc(N)ccc3O)nc2c1,51.5% (active)
23,O=C(Nc1ccc2c(c1)OCO2)C(c1ccc(Cl)cc1)N1CCC2(CC1)OCCO2 (stereo not drawn),5.8%
24,O=C(Oc1ccc2ccccc2c1)c1ccco1,2.3%
25,CC(=O)C1=C(C)N=c2s/c(=C/c3ccc4c(c3)OCO4)c(=O)n2C1c1ccc(N(C)C)cc1 (stereo not drawn),-0.2%

row,SMILES,cytotoxicity
1,Brc1ccc(-c2nnc(-c3ccc4c(c3)OCO4)o2)o1,-2%
2,O=CNC1CCCc2c1[nH]c1ccc(Cl)cc21 (stereo not drawn),12.8%
3,Oc1ccc(Nc2nc(NCC3CCCO3)c3ccccc3n2)cc1 (stereo not drawn),46.8%
4,O=C(NC1CCCCC1)n1c(=O)oc2ccccc21,-35.5%
5,O=C(NCCCN1CCN(CCCNC(=O)c2ccccc2F)CC1)c1ccccc1F,-23.8%
6,O=C1CC(c2ccco2)CC(O)=C1C=NCCN1CCNCC1 (stereo not drawn),-12.7%
7,O=C(Cn1cccc1)Nc1ccc(F)cc1F,1%
8,CC1=CC(C)(C)Nc2ccc(C)cc21,-5%
9,Cc1noc(C)c1CSc1nc2ccccc2nc1NS(=O)(=O)c1ccc(Cl)cc1,64.6% (active)
10,Cc1cc(O)cc(=O)n1Cc1ccco1,-8.3%
11,Cc1ccc(C2(C(F)(F)F)NC(=O)N3CCN=C3S2)cc1 (stereo not drawn),76.6% (active)
12,Cc1nnc2n(Cc3ccccc3)c(=O)c3c4c(sc3n12)CN(Cc1ccccc1)CC4,1.6%
13,O=C(COc1ccccc1)Nc1ccccc1N1CCCCC1,-5.3%
14,Cc1cc(C)c(S(=O)(=O)N2CCN(CCO)CC2)c(C)c1,-4.9%
15,CCCCNS(=O)(=O)c1ccc2nc(SCC(=O)Nc3sccc3C#N)[nH]c2c1,80.6% (active)
16,COc1ccc(C(=O)Nc2nc3ccccc3[nH]2)cc1OC,-8%
17,CCOC(=O)/C=C1\SCC(=O)N1Cc1nnc(-c2ccccc2Br)o1,-23.5%
18,CCN(CC)c1ccc(NC(=O)c2cc3ccccc3o2)c(C)c1,-6%
19,CCn1c(NC2CCCCC2)nc2ccccc21,15.1%
20,CCOC(=O)Cc1c(C)c2ccc(N(CC)CC)cc2oc1=O,-21.9%
21,CCN1C(=O)CS/C1=N\c1nccs1,-4.6%
22,Cc1onc(-c2ccccc2)c1C(=O)NCc1ccco1,9%
23,CC1CCCCN1C(=O)CSc1nc(C2CC2)nc2c1cnn2-c1ccccc1 (stereo not drawn),1.1%
24,COc1ccccc1-c1nnc2sc(-c3ccc(N(C)C)cc3)nn12,44%
25,O=C1CC(c2ccco2)CC(O)=C1C=NCCO (stereo not drawn),-9.5%

row,SMILES,cytotoxicity
1,COc1ccccc1-c1nnc(NC(=O)c2ccc(S(=O)(=O)N(C)Cc3ccccc3)cc2)o1,64.9% (active)
2,CCOc1ccccc1N1CCN(c2nc3ccccc3nc2C(C#N)C(=O)OC(C)C)CC1 (stereo not drawn),-18.6%
3,COc1ccc(OC)c(Nc2cc(C)nc3ccccc23)c1,1.1%
4,Cc1ccc(OCc2nc(-c3ccccn3)no2)c(Br)c1,26.3%
5,COc1ccc(-c2nnn(CC(=O)c3ccc4c(c3)OCCO4)n2)cc1OC,0.3%
6,COc1cc2c(=O)n(Cc3ccco3)c(=O)n(CC(=O)c3cccc(Br)c3)c2cc1OC,50% (active)
7,COc1cccc(Oc2cn[nH]c2-c2ccc(OC)cc2O)c1,80.7% (active)
8,COc1ccc(OC)c(C2CC(=O)c3c([nH]c(C(=O)OCC4CCCO4)c3C)C2)c1 (stereo not drawn),7.8%
9,O=C(CCN1CCCC1Cc1ccccc1)c1ccc2c(c1)OCCO2 (stereo not drawn),-15.3%
10,CCN(CC(=O)Nc1ccc2c(c1)OCCO2)C(=O)C1CCCCC1,-7.3%
11,COc1cccc(C(=O)c2sc(NC(C)C)nc2N)c1,72.7% (active)
12,CC1(C)Cc2c(c(N3CCOCC3)nc3snc(Br)c23)CO1,-11%
13,CCOc1c(Br)cc(CNc2ncn[nH]2)cc1OC,2.8%
14,O=C(Nc1ccc(Nc2ccccc2)cc1)c1ccco1,66.8% (active)
15,Cc1nn(C)c(C)c1S(=O)(=O)N1CCCC(C(=O)NC2CCCCC2)C1 (stereo not drawn),-4.9%
16,COC(=O)c1coc(-c2ccc(C)cc2)c1C(=O)OC,-19.4%
17,O=C(O)c1cc(C(=O)O)c(-c2ccccc2)c(C(=O)O)c1,-12.8%
18,Cc1cccc(S(=O)(=O)C(C#N)c2nc3ccccc3nc2N2CCCC2)c1 (stereo not drawn),-13.4%
19,CSc1nnc(Cn2c(=O)sc3ccccc32)n1C,6.8%
20,CC(C)OC(=O)c1c(NC(=O)c2cccs2)sc2c1CCCC2,-3.4%
21,O=C(CS(=O)(=O)c1ccccc1)N1CCCCCC1,-9.5%
22,Cc1nc(SCC(=O)N2CCN(c3ccccc3)CC2)c2oc3ccccc3c2n1,54.9% (active)
23,Cc1cc(=O)[nH]c2ccccc12,-5.7%
24,COc1ccccc1/C=N/n1cnnc1,-11.3%
25,COc1cccc(C(=O)Nc2ccc(-c3nc4ccccc4o3)c(O)c2)c1,24.7%

row,SMILES,cytotoxicity
1,COc1ccc(Cl)cc1NC(=O)c1cccnc1,-1.6%
2,CCOC(=O)c1c(NC(=O)c2nn(CC)cc2Br)sc2c1CCCCC2,16.9%
3,CCOC(=O)CSc1nnc(CNC(=O)c2ccco2)n1C,-0.1%
4,N=c1n(CCN2CCCC2)c2ccccc2n1CC(O)c1ccco1 (stereo not drawn),-3.9%
5,C/C=C/Cn1c(SCc2ccc(Cl)cc2)nc2c1c(=O)[nH]c(=O)n2C,8.2%
6,COc1ccc(-c2noc(COc3ccccc3OC)n2)cc1OC,-10.5%
7,Cc1ccc(CNc2ncc(-c3ccc4c(c3)OCO4)n2C)cc1,-5.9%
8,c1ccc(-c2cc(-c3nn4c(-c5ccco5)nnc4s3)c3ccccc3n2)cc1,51.3% (active)
9,CC(=O)c1c(C)[nH]c(C(=O)N2CCCCCC2)c1C,-5.8%
10,CCOC(=O)c1cc(-c2ccc(/C=N\n3cnnc3)o2)ccc1Cl,-11%
11,COC(=O)CCC(=O)Nc1sc2c(c1C#N)CCCC2,-6.7%
12,O=C(Nc1ccc2ccccc2c1)c1cccnc1,0.5%
13,COc1ccc(C(=O)NCCn2ccc3ccccc32)c(OC)c1,-8.9%
14,Cc1ccc(-n2c(SCC(=O)Nc3ccc4c(c3)OCO4)nnc2-c2ccoc2C)cc1,17%
15,CCOc1ccccc1NC(=O)CSc1nnnn1-c1ccc(C(=O)OC)cc1,0.9%
16,Cn1c(=O)oc2cc(S(=O)(=O)NCCC(=O)NCCc3ccccc3)ccc21,0.1%
17,Cc1cc(Br)c(S(=O)(=O)NCCN2CCOCC2)cc1C,8.4%
18,Nc1nc(F)nc2c1ncn2[C@@H]1O[C@H](CO)[C@@H](O)[C@@H]1O,42.7%
19,Cc1cc(NCCOCCO)n2ncc(-c3ccc(Cl)cc3)c2n1,75.4% (active)
20,CCCCN1Cc2cc(C(=O)c3cc(F)ccc3O)cnc2NC1=O,6.7%
21,CC(=O)Nc1ccc(S(=O)(=O)c2ccc(N)cc2)cc1N,-5.2%
22,Cc1nc(Sc2nnnn2C)c2c3c(sc2n1)CCC3,68.5% (active)
23,COc1cc(C2C(C#N)=C(C)NC3=C2C(=O)CC(C)(C)C3)ccc1O (stereo not drawn),-10.6%
